Results: PubChem BioAssay AID743279 (National Center for Advancing Translational Sciences (NCATS), 2014)
Out of some 360,000 compounds screened, about 17,000 (4.7%) were called active. Not shown: some 5% with an inconclusive outcome. Cut-off read from the data, not from the text of the source: active = activity change below about -50%; inconclusive = mostly about -30% to -49%; inactive = weaker than that. The list comes from a sample in which actives are over-represented; it also holds similar structures and randomly drawn compounds.

Assay: qHTS for Inhibitors of Inflammasome Signaling: IL-1-beta AlphaLISA Primary Screen
Conditions: THP-1 LPS/ATP IL-1B secretion, 16 h; at 57.5 µM, active compounds read low
Procedure, shortened: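 Secreted IL-1B measured by AlphaLISA bead assay after 16 h compound exposure of THP-1 cells; compounds (final up to 57.5 uM) added 1 h before LPS (250 ng/mL) and ATP (1.25 mM) stimulation; lower signal means less secretion.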
% is set by controls: 0 for no effect and ±100 for the full control effect.

Activity change, active:
O=C(Nc1ccc(OC(F)(F)F)cc1)c1ccc2c(c1)no[n+]2[O-] -96.1%, O=C(/C=C/c1cn(-c2ccccc2)nc1-c1ccc2c(c1)OCCO2)NCCCN1CCOCC1 -92.2%, OCCNc1nc(Nc2ccc(Cl)c(Cl)c2)nc2ccccc12 -92.5%, CCCCn1c(N)c(N(CC(C)C)C(=O)c2ccc(-n3c(C)ccc3C)cc2)c(=O)[nH]c1=O -61.6%, Cc1ccc(N(C(=O)c2snc(C(N)=O)c2N)C(C(=O)NCC2CCCO2)c2c[nH]c3ccccc23)cc1 (configuration not stated) -66.2%, COc1ccc2oc(=O)cc(-c3cc4ccccc4o3)c2c1 -52.1%, O=C1/C(=C\c2ccc(O)cc2)CCC1CNc1ccc(Cl)cc1 (configuration not stated) -106%, CCc1cc(=O)oc2cc(OCC(=O)N3CCCc4ccccc43)ccc12 -60.9%, O=C1/C(=C\c2ccc([N+](=O)[O-])cc2)CS(=O)(=O)C/C1=C/c1ccc([N+](=O)[O-])cc1 -99.9%, CN(Cc1ccccc1)C(=O)COC(=O)/C=C/c1ccc2c(c1)OCO2 -60.4%, CSc1nnc(NC(=O)c2nc(S(=O)(=O)Cc3ccc(C)cc3)ncc2Cl)s1 -105%

Activity change, inactive:
CCC1=C(OC(=O)N(CC)CC)N2C(=O)OC(=NCC3CC3)[C@]2(C)[C@H]2C1=CC[C@H]1C(=O)N(CC(=O)OC)C(=O)[C@H]12 25%, CCOC(=O)N1CCC(N2Cc3cccc(C(=O)Nc4ccc(S(=O)(=O)N(CC)CC)cc4)c3C2=O)CC1 63.8%, CCOC(=O)c1c(C)nc2c(c1C)c(=O)oc1ccccc12 7%, CCCCOC(=O)NCN1C(=O)C2C3C=CC(C3)C2C1=O (configuration not stated) 26.4%, CC(C(=O)Nc1ccc(O)c(C(=O)O)c1)N1C(=O)/C(=C/c2cccs2)SC1=S (configuration not stated) 3.56%, O=C(c1ccc(OC2CCN(Cc3ccccn3)CC2)cc1)N1CCCCCC1 2.11%, CC(C)(C)OC(=O)NC(Cc1ccccc1)C(=O)NC(CSC1CCCCO1)C(=O)NN (configuration not stated) -12%, CC(C)c1cc(C(=O)N(C)C2CCCN(Cc3ccccc3F)C2)n(C)n1 (configuration not stated) 41.9%, C=CCn1c(SCC(=O)CC(=O)OCC)nc2cc(C(=O)N3CCC(C(N)=O)CC3)ccc2c1=O -3.87%, CCNC(=O)C1(C)CCCN(C(=O)c2ccc3ccccc3n2)C1 (configuration not stated) -16.3%, O=C(Nc1cc(-c2nc3ncccc3o2)ccc1Cl)c1ccco1 4.47%, CCOC(=O)[C@]12CCCC=C1N(CCC1=CCCCC1)C(=O)[C@H](CC(=O)N1CCSCC1)C2 15.1%, COc1ccc(NC(=O)/C(N=Nc2cccc(S(=O)(=O)Nc3ccc(SC(F)F)cc3)c2)=C(\C)O)cc1 2.19%, COC(=O)[C@]12CCCCC=C1N(Cc1ccccc1)C(=O)[C@H](CC(=O)NCc1ccc(C)o1)C2 42.5%, CCN1CCN(c2ccc([N+](=O)[O-])cc2C(=O)c2ccc(Cl)cc2)CC1 -7.81%, O=NN(CCCl)C(=O)NCCc1cccc[n+]1[O-] 15%, Cn1ccc(=Nc2ccc(NC(=O)c3ccc(N=c4ccn(C)c5ccc([N+](=O)[O-])cc45)cc3)cc2)cc1 -20.4%, COc1ccc(-c2[nH]nc3c2C(c2ccncc2)C(C#N)=C(N)O3)cc1 (configuration not stated) 0%, O=C(C(=O)N1CCC(c2ccccc2)CC1)c1ccccc1 27.9%, COc1ccc(C(=O)NCC2CCCO2)cc1S(=O)(=O)NCc1ccc(Cl)cc1 (configuration not stated) -8.62%, O=C1NN(c2ccccc2)C(=O)/C1=C/c1ccc(-c2cccc(C(=O)O)c2)o1 -4.59%, c1ccc2c(C[n+]3csc4ccccc43)cccc2c1 -14.6%, COc1ccc(-c2nn(-c3ccccc3)cc2/C=C\C(=O)N2CCOCC2)cc1[N+](=O)[O-] -9.66%, CN1OC[C@@H]2CN(C(=O)C(C)(C)C)[C@H](c3ccc(-n4ccnc4)cc3)C[C@@H]21 -20.8%, CN(C)c1nnnn1-c1ccc(Cl)cc1 13.4%, CO[C@@H]1CN(C)C(=O)c2cc(NC(=O)C3CC3)ccc2OC[C@H](C)N(C(=O)CN2CCOCC2)C[C@@H]1C 11%, CCN(CC)C(=O)CSc1ncnc2c1cnn2-c1ccccc1 -11.6%, Cc1cccc(C(=O)NC(=S)N(C)C2CCCCC2)c1 -1.28%, CCOc1nc(NCCN2CCOCC2)nc(Nc2ccc(C)cc2)n1 -27.7%, CCC(=O)Nc1nc(OC)cc(OC)n1 5.6%, C=CCC1(C(=O)N(C)Cc2ccccc2)CCN(C(=O)OC(C)(C)C)CC1 -21.2%, OC(c1ccc(Cl)cc1)c1ncc(-c2ccc(Cl)cc2)[nH]1 (configuration not stated) -2.78%, CC1(C(=O)NS(=O)(=O)Cc2cccc(Cl)c2)CCN1C(=O)Cc1ccccc1 (configuration not stated) 3.48%, C=CCOc1ccc(Cl)cc1CNCCCN1CCOCC1 -12.8%, Cc1nc2nc3c(cn2n1)C(=O)CC(c1ccccc1)C3 (configuration not stated) 20.9%, CC1(C(=O)NS(=O)(=O)c2cccc(F)c2)CCN1C(=O)c1cccc2ccccc12 (configuration not stated) 21.3%, CCCCCCN1C[C@@H](O)[C@H](n2cc(COC(=O)c3ccccc3)nn2)C[C@@H]1c1ccc(Cl)cc1 6.67%, Cc1ccc(NC(=O)COC(=O)CN2CCSC2=O)cc1F 4.94%, COC(c1ccccc1)(c1ccccc1)C(Oc1nc(C)cc(C)n1)C(=O)O (configuration not stated) 17.2%, Cc1cc(F)ccc1S(=O)(=O)Nc1ccc(C(=O)N(C)Cc2ccco2)cc1 -8.26%, Cc1ccc(CN(C(=O)c2sc3ccccc3c2Cl)C2CCS(=O)(=O)C2)cc1 (configuration not stated) -2.89%, COc1ccc(NC(=O)C2(C)Cc3c(-c4ccc(C(N)=O)cc4)ccnc3O2)cc1 (configuration not stated) 0%, CC1(C(=O)NCc2cccc3ccccc23)CCN1Cc1ccc(-c2ccccc2)o1 (configuration not stated) -22.3%, COc1ccc(C)cc1NC(=O)CSc1cccc[n+]1[O-] 0.963%, CCOC(=O)/C(C#N)=C/c1cn(CCC(=O)O)nc1-c1ccc(Br)cc1 0%, COc1ccc(OC)c(-n2cc3c(=O)n(C)c(=O)n(C)c3c2)c1 33%
